The supplement of paper PMC11732987, “Enantioselective OTUD7B fragment discovery through chemoproteomics screening and high-throughput optimisation” (Communications Chemistry, 2025)

Tests used:
Assay in all cases: log2 ratio of Biotin-Ahx-Ub-VS probe labelling (fragment/DMSO); higher = less target engagement (more negative = stronger competition), active = hit call of the paper (q ≤ 0.05, log2 ratio ≤ -1)
Conditions in all cases: compound concentration: 200 uM; treatment time: 3 h
USP34 = USP34 (UniProt Q70CQ2)
Outline: (§1)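 HEK293T lysate in Tris/CHAPS/IGEPAL buffer with protease inhibitors (495 µg per sample) was given fragment at 200 µM or vehicle for 3 h, in triplicate. It then received Biotin-Ahx-Ub-VS at 0.5 µM final for 1 h. Labelled DUBs were NeutrAvidin-enriched, digested with LysC and trypsin, and run by diaPASEF LC-MS/MS. Values are average log2 fragment/vehicle ratios by unpaired t-test on global-median-normalised Spectronaut quantities of proteins with ≥2 unique peptides.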

USP36 = target: T1, USP36 (UniProt Q9P275)
T1 sequence (whole entry): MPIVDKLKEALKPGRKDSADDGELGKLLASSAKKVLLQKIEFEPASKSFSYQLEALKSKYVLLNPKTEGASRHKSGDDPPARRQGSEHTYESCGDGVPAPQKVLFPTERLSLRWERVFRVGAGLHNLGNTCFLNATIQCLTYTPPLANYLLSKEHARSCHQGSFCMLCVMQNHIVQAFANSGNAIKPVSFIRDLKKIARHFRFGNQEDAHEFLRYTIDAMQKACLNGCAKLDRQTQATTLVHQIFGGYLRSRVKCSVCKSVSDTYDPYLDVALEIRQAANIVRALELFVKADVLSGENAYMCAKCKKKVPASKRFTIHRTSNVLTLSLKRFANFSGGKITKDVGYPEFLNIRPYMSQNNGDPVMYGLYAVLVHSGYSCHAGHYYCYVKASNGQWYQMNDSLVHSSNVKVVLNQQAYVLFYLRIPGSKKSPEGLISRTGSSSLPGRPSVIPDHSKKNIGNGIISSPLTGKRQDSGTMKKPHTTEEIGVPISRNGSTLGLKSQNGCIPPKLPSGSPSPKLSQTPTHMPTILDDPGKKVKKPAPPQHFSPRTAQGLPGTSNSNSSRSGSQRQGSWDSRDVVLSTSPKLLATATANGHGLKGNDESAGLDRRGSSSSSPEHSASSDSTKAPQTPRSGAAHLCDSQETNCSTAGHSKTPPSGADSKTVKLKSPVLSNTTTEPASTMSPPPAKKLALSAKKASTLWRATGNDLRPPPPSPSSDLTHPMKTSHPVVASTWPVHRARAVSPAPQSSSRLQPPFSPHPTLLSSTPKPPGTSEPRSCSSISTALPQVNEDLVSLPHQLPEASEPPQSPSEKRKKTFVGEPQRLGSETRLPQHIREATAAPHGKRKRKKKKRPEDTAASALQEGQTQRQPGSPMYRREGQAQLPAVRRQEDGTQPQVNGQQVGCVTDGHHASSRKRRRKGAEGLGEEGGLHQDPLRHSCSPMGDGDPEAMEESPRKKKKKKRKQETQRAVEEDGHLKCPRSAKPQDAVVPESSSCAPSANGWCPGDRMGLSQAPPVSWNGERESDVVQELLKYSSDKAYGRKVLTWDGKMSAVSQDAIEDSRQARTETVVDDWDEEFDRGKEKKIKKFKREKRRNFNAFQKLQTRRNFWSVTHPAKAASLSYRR
Outline: as §1

USP38 = target: T2, USP38 (UniProt Q8NB14)
T2 sequence (whole entry): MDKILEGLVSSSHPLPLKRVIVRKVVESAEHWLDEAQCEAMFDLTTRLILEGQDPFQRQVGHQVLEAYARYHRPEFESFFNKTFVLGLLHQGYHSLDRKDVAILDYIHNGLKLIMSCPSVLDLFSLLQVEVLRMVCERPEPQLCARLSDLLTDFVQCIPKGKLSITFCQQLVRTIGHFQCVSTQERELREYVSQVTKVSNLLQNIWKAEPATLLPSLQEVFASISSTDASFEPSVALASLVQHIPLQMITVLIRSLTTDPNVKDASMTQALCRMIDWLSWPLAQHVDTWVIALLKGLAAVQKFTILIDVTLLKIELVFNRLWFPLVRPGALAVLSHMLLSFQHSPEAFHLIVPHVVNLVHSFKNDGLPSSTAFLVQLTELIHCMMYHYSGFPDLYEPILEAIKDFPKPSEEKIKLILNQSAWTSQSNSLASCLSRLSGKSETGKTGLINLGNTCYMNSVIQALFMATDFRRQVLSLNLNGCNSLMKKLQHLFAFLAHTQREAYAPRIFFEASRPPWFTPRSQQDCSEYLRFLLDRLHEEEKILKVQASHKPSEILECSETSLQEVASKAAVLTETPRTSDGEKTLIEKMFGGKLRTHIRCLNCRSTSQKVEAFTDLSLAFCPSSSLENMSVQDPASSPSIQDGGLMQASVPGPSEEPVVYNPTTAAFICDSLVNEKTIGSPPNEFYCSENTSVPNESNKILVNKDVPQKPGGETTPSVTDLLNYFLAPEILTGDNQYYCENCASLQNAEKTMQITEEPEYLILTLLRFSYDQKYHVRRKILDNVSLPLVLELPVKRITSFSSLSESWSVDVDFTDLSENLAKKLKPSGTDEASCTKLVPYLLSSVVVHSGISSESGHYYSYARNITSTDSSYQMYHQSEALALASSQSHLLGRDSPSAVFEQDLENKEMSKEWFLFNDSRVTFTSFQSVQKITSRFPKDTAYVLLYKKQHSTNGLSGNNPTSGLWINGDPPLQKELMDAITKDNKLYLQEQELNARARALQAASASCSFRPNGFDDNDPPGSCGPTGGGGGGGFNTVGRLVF
Outline: as §1

USP39 = target: T3, USP39 (UniProt Q53GS9)
T3 sequence (whole entry): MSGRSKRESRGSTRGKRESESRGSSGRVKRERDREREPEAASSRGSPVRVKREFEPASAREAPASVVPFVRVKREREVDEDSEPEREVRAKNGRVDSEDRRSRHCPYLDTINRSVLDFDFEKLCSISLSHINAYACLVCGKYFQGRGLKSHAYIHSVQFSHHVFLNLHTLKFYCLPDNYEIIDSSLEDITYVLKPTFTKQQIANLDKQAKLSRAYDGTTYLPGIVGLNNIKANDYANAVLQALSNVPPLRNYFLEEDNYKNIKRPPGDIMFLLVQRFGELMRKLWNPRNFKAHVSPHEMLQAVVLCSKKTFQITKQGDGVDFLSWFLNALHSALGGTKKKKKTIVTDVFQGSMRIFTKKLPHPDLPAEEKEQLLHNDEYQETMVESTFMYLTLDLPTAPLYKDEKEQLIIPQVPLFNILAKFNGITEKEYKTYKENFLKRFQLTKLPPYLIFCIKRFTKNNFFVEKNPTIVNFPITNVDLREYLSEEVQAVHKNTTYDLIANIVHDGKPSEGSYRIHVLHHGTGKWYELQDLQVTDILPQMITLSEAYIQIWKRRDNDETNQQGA
Outline: as §1

USP4 = target: T4, USP4 (UniProt Q13107)
T4 sequence (whole entry): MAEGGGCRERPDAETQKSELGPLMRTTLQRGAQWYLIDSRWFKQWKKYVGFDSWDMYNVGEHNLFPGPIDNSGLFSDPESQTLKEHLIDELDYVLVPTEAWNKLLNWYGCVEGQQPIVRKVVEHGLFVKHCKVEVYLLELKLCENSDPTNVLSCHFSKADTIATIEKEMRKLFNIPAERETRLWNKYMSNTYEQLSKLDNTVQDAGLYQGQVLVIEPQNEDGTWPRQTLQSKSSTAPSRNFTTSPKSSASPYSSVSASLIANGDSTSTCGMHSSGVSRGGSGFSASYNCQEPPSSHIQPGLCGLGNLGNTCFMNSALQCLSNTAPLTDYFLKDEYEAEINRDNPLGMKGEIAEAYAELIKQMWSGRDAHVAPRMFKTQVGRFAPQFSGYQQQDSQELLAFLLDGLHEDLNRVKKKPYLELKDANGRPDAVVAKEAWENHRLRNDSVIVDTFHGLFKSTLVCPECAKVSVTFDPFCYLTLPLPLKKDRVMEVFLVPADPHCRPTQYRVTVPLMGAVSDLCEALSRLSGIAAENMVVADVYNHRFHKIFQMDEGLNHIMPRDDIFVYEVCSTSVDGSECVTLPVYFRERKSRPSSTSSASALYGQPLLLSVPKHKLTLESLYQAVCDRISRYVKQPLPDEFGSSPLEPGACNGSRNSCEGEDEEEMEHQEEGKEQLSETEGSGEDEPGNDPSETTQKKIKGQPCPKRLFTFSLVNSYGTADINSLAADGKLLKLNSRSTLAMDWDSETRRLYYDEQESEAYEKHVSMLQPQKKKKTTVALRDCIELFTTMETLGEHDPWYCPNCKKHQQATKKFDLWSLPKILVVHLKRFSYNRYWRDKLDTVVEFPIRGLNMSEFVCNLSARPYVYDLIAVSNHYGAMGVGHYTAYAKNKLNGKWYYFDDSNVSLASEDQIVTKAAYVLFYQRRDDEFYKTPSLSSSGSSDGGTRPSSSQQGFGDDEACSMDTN
Outline: as §1

Measured: log2 ratio of Biotin-Ahx-Ub-VS probe labelling

USP34, sequence (Q70CQ2 whole entry, the tested form may be a part): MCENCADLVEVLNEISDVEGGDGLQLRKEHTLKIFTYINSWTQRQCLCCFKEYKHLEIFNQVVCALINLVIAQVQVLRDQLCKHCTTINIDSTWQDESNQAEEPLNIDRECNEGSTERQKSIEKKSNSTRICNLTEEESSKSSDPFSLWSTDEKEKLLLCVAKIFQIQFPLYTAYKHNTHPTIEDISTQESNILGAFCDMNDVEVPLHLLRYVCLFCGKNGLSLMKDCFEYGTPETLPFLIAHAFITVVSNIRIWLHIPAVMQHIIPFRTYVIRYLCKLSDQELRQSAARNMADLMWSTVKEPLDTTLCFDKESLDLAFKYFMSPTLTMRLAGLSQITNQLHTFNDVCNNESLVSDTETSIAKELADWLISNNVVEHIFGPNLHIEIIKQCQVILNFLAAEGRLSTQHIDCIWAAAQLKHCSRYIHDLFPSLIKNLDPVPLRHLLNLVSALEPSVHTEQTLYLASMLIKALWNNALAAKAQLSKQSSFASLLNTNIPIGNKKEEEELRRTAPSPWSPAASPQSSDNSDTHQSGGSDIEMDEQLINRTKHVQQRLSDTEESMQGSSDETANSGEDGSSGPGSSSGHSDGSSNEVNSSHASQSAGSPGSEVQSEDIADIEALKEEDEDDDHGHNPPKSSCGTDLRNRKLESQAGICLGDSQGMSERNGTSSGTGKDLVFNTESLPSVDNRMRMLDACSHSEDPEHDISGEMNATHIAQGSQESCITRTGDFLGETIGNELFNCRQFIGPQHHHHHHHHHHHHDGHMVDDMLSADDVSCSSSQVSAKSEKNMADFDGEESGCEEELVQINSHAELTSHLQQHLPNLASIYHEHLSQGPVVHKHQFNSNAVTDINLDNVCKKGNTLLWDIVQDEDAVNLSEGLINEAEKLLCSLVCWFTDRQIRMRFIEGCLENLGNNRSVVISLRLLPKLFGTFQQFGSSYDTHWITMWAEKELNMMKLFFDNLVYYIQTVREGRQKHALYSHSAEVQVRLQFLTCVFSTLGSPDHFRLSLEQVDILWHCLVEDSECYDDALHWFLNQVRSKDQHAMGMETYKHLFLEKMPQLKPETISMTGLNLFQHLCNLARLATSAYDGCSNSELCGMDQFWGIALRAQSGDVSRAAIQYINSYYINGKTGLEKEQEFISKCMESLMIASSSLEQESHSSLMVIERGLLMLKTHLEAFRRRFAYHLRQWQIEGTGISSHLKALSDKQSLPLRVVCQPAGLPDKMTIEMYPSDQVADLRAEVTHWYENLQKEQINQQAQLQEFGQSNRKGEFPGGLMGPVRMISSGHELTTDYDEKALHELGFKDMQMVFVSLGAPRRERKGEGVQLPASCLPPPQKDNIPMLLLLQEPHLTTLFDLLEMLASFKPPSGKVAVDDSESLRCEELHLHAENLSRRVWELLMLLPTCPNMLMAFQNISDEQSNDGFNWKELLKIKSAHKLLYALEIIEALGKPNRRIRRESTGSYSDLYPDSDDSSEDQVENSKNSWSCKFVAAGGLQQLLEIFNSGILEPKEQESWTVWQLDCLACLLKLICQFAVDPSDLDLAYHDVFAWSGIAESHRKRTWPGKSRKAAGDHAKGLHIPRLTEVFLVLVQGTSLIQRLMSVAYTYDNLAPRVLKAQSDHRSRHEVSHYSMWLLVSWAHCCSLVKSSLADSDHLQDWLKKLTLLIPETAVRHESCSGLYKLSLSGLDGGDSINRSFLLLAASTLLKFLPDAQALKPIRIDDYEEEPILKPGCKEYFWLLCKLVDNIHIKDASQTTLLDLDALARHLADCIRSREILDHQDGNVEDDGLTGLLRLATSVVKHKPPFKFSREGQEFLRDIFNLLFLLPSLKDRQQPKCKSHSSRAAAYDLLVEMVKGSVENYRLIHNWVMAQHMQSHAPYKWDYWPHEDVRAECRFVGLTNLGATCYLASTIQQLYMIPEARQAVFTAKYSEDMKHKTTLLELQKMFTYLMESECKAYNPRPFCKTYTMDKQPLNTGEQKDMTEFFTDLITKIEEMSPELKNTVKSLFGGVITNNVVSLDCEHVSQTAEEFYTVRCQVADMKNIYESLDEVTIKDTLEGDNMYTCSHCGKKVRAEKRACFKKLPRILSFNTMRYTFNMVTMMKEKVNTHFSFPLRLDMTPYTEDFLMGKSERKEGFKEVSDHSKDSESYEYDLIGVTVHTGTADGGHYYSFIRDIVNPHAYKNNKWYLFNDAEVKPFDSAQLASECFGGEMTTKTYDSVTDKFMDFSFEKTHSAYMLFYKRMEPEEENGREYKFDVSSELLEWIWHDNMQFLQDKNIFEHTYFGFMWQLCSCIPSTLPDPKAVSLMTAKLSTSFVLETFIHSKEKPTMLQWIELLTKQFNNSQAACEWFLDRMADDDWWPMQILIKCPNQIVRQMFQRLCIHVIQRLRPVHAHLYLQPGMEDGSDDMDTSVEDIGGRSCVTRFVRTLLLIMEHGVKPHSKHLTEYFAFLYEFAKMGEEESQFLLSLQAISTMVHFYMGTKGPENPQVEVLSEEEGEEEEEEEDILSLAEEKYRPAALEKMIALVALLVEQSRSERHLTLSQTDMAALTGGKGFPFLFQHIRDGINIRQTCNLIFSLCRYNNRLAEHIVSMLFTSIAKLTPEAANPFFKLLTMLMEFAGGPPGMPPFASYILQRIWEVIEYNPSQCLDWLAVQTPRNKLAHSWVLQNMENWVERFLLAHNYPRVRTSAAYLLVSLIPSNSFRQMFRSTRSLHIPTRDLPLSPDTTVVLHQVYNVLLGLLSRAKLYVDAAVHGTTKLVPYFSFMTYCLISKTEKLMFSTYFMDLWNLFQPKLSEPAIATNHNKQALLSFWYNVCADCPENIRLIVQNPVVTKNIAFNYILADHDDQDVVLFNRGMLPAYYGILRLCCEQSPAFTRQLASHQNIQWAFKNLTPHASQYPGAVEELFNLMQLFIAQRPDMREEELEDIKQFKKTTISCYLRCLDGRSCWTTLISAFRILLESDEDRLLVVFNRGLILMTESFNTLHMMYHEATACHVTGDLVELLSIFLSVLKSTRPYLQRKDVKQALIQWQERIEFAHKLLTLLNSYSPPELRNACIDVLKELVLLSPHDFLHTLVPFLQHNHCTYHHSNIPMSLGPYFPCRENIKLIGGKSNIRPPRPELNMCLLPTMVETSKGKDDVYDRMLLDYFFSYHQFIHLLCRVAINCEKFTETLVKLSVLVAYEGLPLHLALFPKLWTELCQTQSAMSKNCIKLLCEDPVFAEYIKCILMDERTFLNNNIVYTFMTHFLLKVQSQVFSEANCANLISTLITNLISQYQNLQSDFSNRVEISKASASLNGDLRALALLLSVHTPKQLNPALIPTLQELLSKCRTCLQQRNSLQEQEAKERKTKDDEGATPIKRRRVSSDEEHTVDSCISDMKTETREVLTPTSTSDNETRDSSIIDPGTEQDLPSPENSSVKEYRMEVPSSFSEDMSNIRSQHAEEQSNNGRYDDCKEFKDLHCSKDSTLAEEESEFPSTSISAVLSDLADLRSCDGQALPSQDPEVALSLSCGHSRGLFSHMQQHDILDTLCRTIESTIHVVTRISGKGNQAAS

O=C(CCl)N1CCOC(c2cccc(F)c2)C1 (stereo not given)
inactive: USP34 -0.575 | USP36 -0.337 | USP38 -0.131 | USP39 -0.0268 | USP4 -0.344
